# DT40 TDP1 no CPT: qHTS for Inhibitors of human tyrosyl-DNA phosphodiesterase 1 (TDP1): qHTS in cells in absence of CPT | DT40 Tdp1-/- hTDP1 cells, no CPT, ATP luminescence, 48 h | Potency, µM (titrated, usually from 46.2 µM), most hits filed as inhibitors | 15% of 420,000 active | AID 686978, 2013; further: nearly all actives have a fitted effect of over 55% in size
#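 No-CPT arm: Tdp1-/-;hTDP1 DT40 cells (400/well) plus compounds, incubated ≥48 hr at 37 °C. Readout CellTiter-Glo luminescence.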
# MCF10A rerep: inducers of DNA re-replication in MCF 10A breast cells. AID 624296. 2.9% of 350,000 active. MCF 10A DNA re-replication, Hoechst nuclear intensity, 48 h. Potency, µM (doses to about 46.1 µM), most hits filed as activators; further: nearly all actives have a fitted effect of over 50% in size
# BCR signal inh: blocks chronic active B-cell receptor signaling | ABC-DLBCL IkBa-CBG/CBR reporter, luminescence ratio, 4 h | Potency, µM (highest dose often 46.1 µM), hits mostly inhibitors | 0.05% of 340,000 active | AID 493014; active means well fitted inhibition curve with a large enough effect in the signal ratio, with a control signal flat, not every such curve was filed as active; inconclusive means small, poorly fitted or top-dose-only effect, or effect the other way, or a change in a side signal; the % refers to the signal ratio
#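 TMD8 human ABC-DLBCL cells with doxycycline-inducible IκBα–green luciferase fusion and unfused red luciferase, in 0.5% FBS medium; compounds up to 46 uM, 4 h at 37C. Green/red luminescence ratio, filter-overlap corrected, fitted to concentration-response curves.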
# IL1B secr inh: inflammasome signaling inhibition, IL-1 beta readout. 4.7% of 360,000 active. activity change, % at 57.5 µM. THP-1 LPS/ATP IL-1B secretion, AlphaLISA, 16 h; stronger effect = lower value; in the data active means activity change below about -50%; inconclusive means mostly about -30% to -49%
#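 THP-1 cells pretreated 1 hr with compounds (up to 57.5 uM final), then stimulated with LPS (250 ng/mL final) plus ATP (1.25 mM final); secreted IL-1B measured by AlphaLISA after 16 hr, decreased signal indicating inhibition.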
# DT40 TDP1 CPT: growth inhibition of DT40 Tdp1-/-;hTDP1 cells with camptothecin (screen for TDP1 inhibitors). 12% of 420,000 active. Potency, µM (titrated, usually from 46.2 µM), actives largely listed as inhibitors. chicken DT40 Tdp1-/-;hTDP1 cells + 20 nM CPT, ATP luminescence, 48 h. AID 686979; further: nearly all actives have a fitted effect of over 55% in size
#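 Chicken DT40 Tdp1-/- cells complemented with human TDP1, 400 cells/well, exposed to compounds plus 20 nM camptothecin for at least 48 h at 37 C; viability read as ATP content by CellTiter-Glo luminescence.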
# SW480 rereplic: DNA re-replication induction in SW480 cells; 1.8% of 340,000 active; Potency, µM (doses to about 46.1 µM), hits mostly activators; AID 624297; SW480 DNA re-replication, Hoechst DNA content imaging, 48 h; further: nearly all actives have a fitted effect of over 55% in size
#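 Cells (250 per well) received 23 nL compound or DMSO by pin tool and were kept 48 hr at 37 C, 5% CO2. Nuclei were then stained with Hoechst for 40 min and scanned for DNA content.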
# A number is an active result; n = inactive; u = inconclusive; x = not tested or not shown; [ ] = remark or other dose. An excerpt weighted towards active compounds, which were near 19% of everything screened. Unless noted, the call rests on the fitted dose curve; in most records, active means well fitted curve in the direction sought with a large enough effect; inconclusive means small, poorly fitted or top-dose-only effect, or another doubt; inactive means no such curve, though single readings can be large; an effect the other way counts as inactive or inconclusive.
SMILES,DT40 TDP1 no CPT,MCF10A rerep,BCR signal inh,IL1B secr inh,DT40 TDP1 CPT,SW480 rereplic
CCCN(CCC)C(=O)C(c1ccccc1)C1(O)CCCCC1 (configuration not stated),u,n,x,n,u,n
COCCN(C)C(=O)c1cnn(-c2nccc(-c3cc(C)sc3C)n2)c1C,n,x,x,x,n[9.04 µM],x
COc1ccc2cnn(-c3ccc(C)cc3)c(=O)c2c1OC,21µM,n,n,n,15µM,n
CC1CCc2c(sc(NC(=O)C3c4ccccc4Oc4ccccc43)c2C(=O)OC(C)C)C1 (configuration not stated),n,x,x,x,n,x
COC(=O)[C@H](C(C)C)N(Cc1ccccc1)S(=O)(=O)CCNC1CCCC1,u,n,n,n,26µM,n
Cc1nc2c(O)cccc2c(=O)[nH]1,n,x,x,x,u,x
Cc1c(C(=O)OCC2CCCO2)[nH]c2c1C(=O)CC(c1ccco1)C2 (configuration not stated),3.66µM,3.66µM,u,n,3.66µM,2.91µM
O=C(NCCCN1CCOCC1)c1cc(S(=O)(=O)N2CCOCC2)ccc1Cl,n,n,n,n,n,n
Cc1ccc2c(c1)C(=O)C(=O)N2Cc1ccc(Br)cc1,0.65µM,u,n,n,0.92µM,18µM
CN(C)c1ccc(C=Cc2cnccn2)cc1,u,18.4µM,x,n,n,u
Nc1c(C(=O)N2CCCCC2)sc2nc3c(cc12)CCCC3,u,u,n,n,n,n
Cc1cc(C)c(C(=O)C(C)OC(=O)c2ccccn2)cc1C (configuration not stated),n,n,n,n,n,n
Cc1ccc(/C=N/NC(=O)c2cc(-c3cccnc3)nc3ccccc23)cc1,1.5µM,23µM,u,n,2.1µM,2.6µM
COc1cccc(N2CCN(C(=O)c3ccc(OC)c(S(=O)(=O)NC4CC4)c3)CC2)c1,16µM,x,x,n,u,x
O=C(Oc1ccccc1)c1cc(O)c(O)c(O)c1,23.1µM,x,x,n,20.6µM,x
COc1ccc(N2CCN(c3nc4c(c(=O)n(C)c(=O)n4C)n3Cc3ccccc3)CC2)cc1,u,n,u,n,23µM,n[9.22 µM]
COc1ccc2nc(Nc3nc(CSc4ccc(C)cc4)cc(=O)[nH]3)nc(C)c2c1,18µM,n[9.22 µM],n,n,u,n
Cc1ccc(Cl)cc1N1CCN(S(=O)(=O)N2CCCCC2)CC1,n,u,n,n,n,n
CN1CCC(Oc2ccccc2Sc2ccccc2)CC1,16.4µM,u,n,x,u,u
Cc1cc(=O)n2c3ccccc3n(CC(O)CN3CCCC3)c2c1C#N (configuration not stated),u,u,u,-65,u,n
CC(C)S(=O)(=O)c1csc(NC(=O)Nc2ccc(Cl)cc2)c1,12µM,n,u,u,7.3µM,n
Cc1ccc(N2C(=O)[C@@H]3CSC(c4ccc(Cl)cc4)N3C2=O)cc1 (some centres not stated),n,x,x,x,n,x
O=C(NCC1CCCO1)c1cc2ccccc2nc1Cl (configuration not stated),n,0.731µM,n,n,n,n
CCOc1cc(C=NNC(=O)N(c2ccccc2)c2ccccc2)ccc1O,16.4µM,x,x,n,29.1µM,x
Cc1cc(C(=O)CN2C(=O)C(=O)N(Cc3ccccc3)C2=O)c(C)n1Cc1ccccc1,u,n,n,n,u,n
SMILES,DT40 TDP1 no CPT,MCF10A rerep,BCR signal inh,IL1B secr inh,DT40 TDP1 CPT,SW480 rereplic
CCSc1ncc(Cl)c(C(=O)Nc2nc3ccc(OC)cc3s2)n1,n,x,x,x,n,x
Cc1ccc(C)c(C2=NNC(=NCc3ccccc3)SC2)c1,u,23.1µM,u,n,u,u
Nc1ccccc1NC(=O)CCn1c(=S)[nH]c2ccccc2c1=O,n,n,n,n,u,n
COc1ccc(O)c(/C=N/NC(=S)NCCc2ccccc2)c1,u,u,u,-97.4,u,n
Clc1ccc(OCc2nnc(SCc3nc4ccccc4[nH]3)n2Cc2ccco2)cc1,21µM,n,n,n,21µM,n
O=C(NCC(=O)N1CCN(S(=O)(=O)c2ccccc2)CC1)c1ccc(Br)o1,n,n,n,n,n,n
O=C(Nc1ccccc1Cl)c1ccccc1,n,n,n,n,n,n
COc1ccc(OC)c(NC(=O)Cc2nn(C)c(=O)c3ccccc23)c1,16µM,n,u,n,16µM,n
Cc1nc2cc(Oc3nc(NCCN(C)C)nc4ccsc34)ccc2s1,u,x,x,n,u,x
OC(COc1ccccc1)CN1CCCCC1 (configuration not stated),n,n,x,n,n,n
COc1cc(C2CC(=O)Oc3cc(C)c(Cl)c(C)c32)cc(OC)c1OC (configuration not stated),u,u,u,n,u,n
Fc1ccc(-c2csc3ncnc(N4CCN(c5ccccc5)CC4)c23)cc1,u,u,n,n,u,u
COc1ccccc1C(CC(=O)Nc1nccs1)c1ccco1 (configuration not stated),14.6µM,n,n,n,u,n
Cc1nn(-c2ccccc2)c2nc(N)c(C#N)c(-c3ccc(F)cc3)c12,26µM,16µM,u,u,18µM,n
O=C(CCNC(=O)c1ccccc1Cl)Nc1ccc2c(c1)OCCO2,n,x,x,n,n,x
COCCn1nnnc1C(C(C)C)N(Cc1cccnc1)Cc1ccccc1Cl (configuration not stated),23µM,n,u,n,u,n
CC(=O)c1cccc(-c2ccc3c(c2)C(C)(Cc2ccccc2C#N)C(=O)N3)c1 (configuration not stated),u,x,x,n,16µM,x
CC(Nc1nc(N2CCN(S(C)(=O)=O)CC2)nc2ccccc12)c1ccccc1 (configuration not stated),u,n,u,n,u,n
O=C1NC(=S)N/C1=C/c1ccc2c(c1)OCO2,5.8µM,u,u,n,u,n
CC1(C(=O)NCc2cccs2)Cc2c(-c3ccc4c(c3)OCO4)ccnc2O1 (configuration not stated),2.3µM,x,x,n,1.3µM,x
Cc1cc(C(=O)OCC(=O)NC2CCCCC2C)c2ccccc2n1 (configuration not stated),n,n,n,n,n,n
Cc1ccc(-c2nc3ccc(C)cn3c2Cc2ccccn2)cc1,18µM,x,x,n,u,x
COc1ccc(C2CC(c3ccc(OC)c(OC)c3)=NN2S(C)(=O)=O)cc1 (configuration not stated),u,n,n,n,18µM,n
O=C(Cn1cc(C(F)(F)F)ccc1=O)NC1CCCC1,n,n,n,n,n,n
CC(C)c1ccccc1OCC(O)CN1CCN(S(=O)(=O)c2ccc([N+](=O)[O-])cc2)CC1 (configuration not stated),8.2µM,n,u,-83,u,n
CCOC(=O)c1ccc(N2CCN(c3cc(C)ccc3C)CC2)c(NC(=O)Nc2ccc(Cl)cc2)c1,4.6µM,x,u,x,4.6µM,x

# From PubChem
